# Pf growth 96h – Primary qHTS for delayed death inhibitors of the malarial parasite plastid, 96 hour incubation; P. falciparum luciferase reporter growth, 96 h; 6.9% of 320,000 active; AID 504834, 2011; Potency, µM (doses to about 28.7 µM), inactives show top-dose activity change, negative = inhibition, usual class: inhibitors; also: potency is read from the fitted curve at half-maximal effect; % is scaled to controls: 0 for no effect and ±100 for the full control effect
#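 P. falciparum expressing integrated firefly luciferase grown in erythrocytes (2% hematocrit, 0.05% parasitemia final) with compounds for 96 hours at 37 C, 5% CO2. Growth inhibition read as loss of luminescence after adding luciferase detection reagent.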
# Pf growth 48h – Primary qHTS for delayed death inhibitors of the malarial parasite plastid, 48 hour incubation; Potency, µM (highest dose often 28.7 µM), for the others: at the top dose activity change, negative = inhibition, actives largely listed as inhibitors; P. falciparum luciferase growth in erythrocytes, 48 h; 5.9% of 310,000 active; also: potency is read from the fitted curve at half-maximal effect; % is scaled to controls: 0 for no effect and ±100 for the full control effect
#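 First compound was added to culture medium, then infected red cells at 0.1% parasitemia and 2% hematocrit (final). After incubation at 37 C under 5% CO2, luciferase detection reagent was dispensed and light output recorded.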
# SARS PLP yeast – qHTS of Yeast-based Assay for SARS-CoV PLP; S. cerevisiae expressing SARS-CoV PLpro, growth rescue; Potency, µM (highest dose often 32.9 µM), inactives show at the highest dose activity, positive = growth rescue, actives largely listed as activators; 0.19% of 330,000 active; calls by dose curve; also: potency is read from the fitted curve at half-maximal effect; 0% is about no effect; nearly all actives have a fitted effect of over 55% in size
# Shiga toxin inh – A qHTS for Small Molecule Inhibitors of Shiga Toxin | Vero cells, Shiga toxin protein synthesis inhibition reporter | inhibition, % at 38.7 µM | 9.2% of 290,000 active; in the data active = inhibition mostly above about 28%, no sharp cut-off; inactive = mostly below about 43%; also: 0% is about no effect
# Cycloheximide cs – Cycloheximide Counterscreen for Small Molecule Inhibitors of Shiga Toxin; 12% of 300,000 active; max response, %; cell reporter, cycloheximide protein synthesis inhibition counterscreen; in the data active = max response mostly above about 13%, no sharp cut-off; inactive = mostly below about 14%; also: read at 38.3 µM for the half of the compounds with a filed dose; 0% is about no effect
# NS1 inh – qHTS Assay for Inhibitors of Influenza NS1 Protein Function; Potency, µM (titrated, usually from 46.1 µM), for inactives: top-dose activity, positive = more growth; 0.4% of 270,000 active; AID 2326, 2010; calls by dose curve; also: potency is read from the fitted curve at half-maximal effect; actives are rising curves; nearly all actives have a fitted effect of over 50% in size
#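 In this qHTS, NS1 from influenza A is expressed in budding yeast, where it slows growth. Cells are switched from glucose to 2% galactose medium (pH 6.0, -URA), treated with compound, and growth recovery is read at OD600.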
# Active calls of the source: *; u = inconclusive; x = not tested or not shown; [ ] = dose if it differs, or a comment. This is a sample that favours compounds with a hit; in the whole collection about 21% have one here. Unless noted, calls follow the shape of the dose curve; as a rule, active = well fitted inhibition curve with a large enough effect; inconclusive = small, poorly fitted or top-dose-only effect, or another doubt; inactive = no such curve, though single readings can be large or run the other way.
SMILES,Pf growth 96h,Pf growth 48h,SARS PLP yeast,Shiga toxin inh,Cycloheximide cs,NS1 inh
Cc1cccc2sc(NC(=O)Cn3cccc3)nc12,-7%,5%,-35%,8,-2,-16%
Cc1ccc(N=Nc2cc(C)ccc2O)c(C)c1,68%,100%,-2%,77*,36*,3%
O=C(Nc1ccc(S(=O)(=O)NC2=NCCCCC2)cc1)c1ccc(=O)[nH]c1,-3%,-3%,-11%,12,3,4%
C=CCn1c(SCC(=O)Nc2ccc(F)cc2F)nnc1-c1cnccn1,12%,21%,1%,45*,26*,3%
COc1cc(O)cc(O)c1C(=O)/C=C/c1ccccc1,45%,u,-1%,8,8.9*,-4%
Cn1nc(-c2ccc(S(N)(=O)=O)s2)cc1C(F)(F)F,20%,37%,0%,16,-2,-3%
CCOc1ccccc1-c1nc(-c2ccncc2)no1,u,u,x,24,21,-49%
Cc1ccc(NC(=O)c2oc3ccc(S(=O)(=O)N4CCC5(CC4)OCCO5)cc3c2C)cc1C,u,13µM*,u,-2,1,14%
CCc1cc(-c2n[nH]c(CCC(=O)O)c2-c2nc3ccccc3n2C)c(O)cc1O,u,13%,-4%,11,2,x
CC(=O)Nc1ccc(C(=O)OCC(=O)NCc2ccccc2)cc1,-9%[5.75 µM],-12%,0%,2,5,2%
CCC(C)(C)NC(=O)Cc1ccc(C)cc1,5%,x,16%,83*,21*,-1%
CC1CN(c2ccc([N+](=O)[O-])cc2F)CCN1C(=O)c1ccco1 (stereo not given),32%,-8%,-2%,-18,-1,-38%
CCOC(=O)c1cnc(-n2nc(C)cc2C)nc1NNc1nc(C)cc(C)n1,2.9µM*,0.59µM*,0%,-8,1,-2%
O=C(NC1CCCCC1)C(c1cccs1)N(Cc1cccs1)C(=O)c1ccco1 (stereo not given),x,15µM*,1%,-18,8,-3%
COc1ccc(CN2CC(=O)N(c3ccc(Cl)cc3)C2=S)cc1OC,u,13µM*,-1%,-6,4,-4%
Cc1cc(C)n(-c2nc(SCC(=O)NCC3CCCO3)c3c4c(sc3n2)CCCC4)n1 (stereo not given),4.1µM*,12µM*,-1%,-16,-6,-31%
c1ccc(CSc2nnc(-c3c[nH]c4ccccc34)o2)cc1,13%,42%,0%,169*,48*,-9%
Cc1nn(C2CCS(=O)(=O)C2)c(Cl)c1/C=C/C(=O)OCC(=O)c1cc(C)n(-c2ccc(F)cc2)c1C (stereo not given),u,15µM*,23%,8,3,u
O=[N+]([O-])c1ccc(N2CCN(CCO)CC2)cc1Sc1nc2ccccc2[nH]1,u,u,1%,-11,-2,-12%
CCN(C(=O)Cn1cc(C(F)(F)F)ccc1=O)c1c(N)n(Cc2ccccc2)c(=O)[nH]c1=O,-30%,22%,0%,-3,-4,x
Cc1ccccc1S(=O)(=O)N1[C@@H](c2ccc(F)cc2)C(C(=O)O)=CC[C@H]1c1ccc(Cl)cc1,u,u,-3%,x,x,x
C/C(=N\O)C1CC(CC(=O)O)C1(C)C (stereo not given),3%,3%,-3%,23,-3,5%
Cc1ccc(-n2cc(CNC(C)c3cnn(C)c3)c(-c3ccc(F)cc3)n2)cc1 (stereo not given),u,u,-1%,-17,-2,-2%
COc1ccccc1NC(=O)CSc1nncn1N,16%,18%,1%,8,-3,2%
O=C(CCc1ccc(CCC(=O)c2cccs2)s1)c1cccs1,9%,46%,2%,53*,22*,-6%
Cc1nc2ccccc2nc(C)c1=NOCc1ccccc1Cl,u,u,1%,86*,39*,4%
Cc1ccccc1N1C(=O)NC(=O)/C(=C/c2ccc(N3CCOCC3)o2)C1=O,-6%,2%,0%,-8,-1,3%
Cc1cc(C)cc(NC(=O)NCC(O)COc2ccc([N+](=O)[O-])cc2)c1 (stereo not given),u,u,0%,-3,5,3%
COc1ccccc1CNC(=O)c1cc2c(=O)n(C)c3ccccc3c2n1C,x,x,x,x,x,6%
COc1ccc(-c2nsc3c(N4CCCC4)ncnc23)cc1,10%,104%,3%,118*,49*,-13%
